Source: PubChem BioAssay (National Center for Advancing Translational Sciences (NCATS))
Pf Dd2 growth: Plasmodium falciparum Dd2 growth inhibition; P. falciparum Dd2 growth, SYBR Green, 72 h; Potency, µM (series often up to 28.9 µM), inactives show top-dose activity, negative = inhibition, hits mostly inhibitors; hit rate 4.3% among 120,000; active = well fitted inhibition curve with a large enough effect;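 also: plate controls were DMSO vehicle for no effect and reference drug for full effect; nearly all actives have a fitted effect of over 65% in size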
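Infected erythrocytes (Dd2, 0.3% parasitemia, 2.5% hematocrit final) are added to compound in RPMI-1640/Albumax II medium, grown 72 h at 37C in low oxygen, then lysed with saponin/Triton-X containing SYBR Green and read by fluorescence.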
* hit, by the source's call; [ ] = another dose, or the depositor's remark. Many of the other results were omitted from the sample, so hits are more common in it than they were. Potency is read from the fitted curve at half-maximal effect.

Results for O=C1NCC2(CCCN(C(=O)CCc3ccc(=O)[nH]n3)C2)O1 (centres undefined) ?
Pf Dd2 growth: -6%

How did CCOc1ccccc1CNC(=O)c1ccc(CN2C(=O)NC3(CCOCC3)C2=O)cc1 do in these assays?
Pf Dd2 growth: inactive

Results for CN(CC1CCOC1)S(=O)(=O)Cc1ccccc1Cl (centres undefined) ?
Pf Dd2 growth: 2%[5.79 µM]

Results for COCc1nnc2n1CCC(NC(=O)CCCc1nc3ccccc3s1)CC2 (centres undefined) ?
Pf Dd2 growth: -18%

Results for CN(Cc1cccnc1)c1nc2c(c(=O)[nH]1)CCN(Cc1ccc(Cl)cc1)CC2 ?
Pf Dd2 growth: -10%[5.79 µM]

What do the screens show for `OC[C@@H]1CNC[C@H]1C1CCN(Cc2ccco2)CC1`?
Pf Dd2 growth: 11%

What do the screens show for `O=C(NCc1ccc(F)cc1)c1nc(-c2cccc(F)c2)c2cnccn12`?
Pf Dd2 growth: 2.5µM*

Results for N#Cc1ccc(CN2CCC3(CC(c4cccc(C(F)(F)F)c4)=NO3)C2)cc1 (centres undefined) ?
Pf Dd2 growth: -18%

Results for Cc1noc(-c2ccn3c(CNC(=O)c4ccc(C)c(F)c4)nnc3c2)n1 ?
Pf Dd2 growth: inactive

Results for CCc1ccccc1Nc1nn2c(=O)c3ccc(C(=O)Nc4cc(C)cc(C)c4)cc3nc2s1 ?
Pf Dd2 growth: -2%

Results for Clc1ccc(CCNc2nc3ccccc3c3nc(-c4ccccc4)nn23)cc1 ?
Pf Dd2 growth: 6%

What do the screens show for `COc1ccc(C(CNC(=O)c2ccc(C)cc2)N2CCOCC2)cc1` (centres undefined)?
Pf Dd2 growth: 17%

What do the screens show for `CCCNC(=O)CSc1nc(-c2ccc(OC)cc2)cc(C(F)(F)F)n1`?
Pf Dd2 growth: inactive

How did Cc1cc(=O)oc2c3c(ccc12)OCN(Cc1ccc(Cl)cc1)C3 do in these assays?
Pf Dd2 growth: 5.6µM*

How did CCn1ccc(C(=O)NC2CCCN(c3cc(-c4ccc(OC)cc4)[nH]n3)C2)n1 (centres undefined) do in these assays?
Pf Dd2 growth: -2%

What do the screens show for `Cc1ccc(S(=O)(=O)NC[C@H]2O[C@@H](CO)[C@@H](O)[C@H]2N2CCN(c3ccccn3)CC2)cc1`?
Pf Dd2 growth: -23%

Results for Cc1nc(-c2ccc(F)cc2)n(CC(=O)Nc2ccc(C(C)C)cc2)c(=O)c1CCO ?
Pf Dd2 growth: 7.1µM*

How did Cn1nc(C(=O)N2CC[C@H]3C(=O)NCCCCCCN(Cc4ccncc4)[C@@H]3C2)c2ccccc21 do in these assays?
Pf Dd2 growth: inactive

What do the screens show for `CC(C)c1ccc(C2Sc3ccccc3NC3=C2C(=O)c2ccccc23)cc1` (centres undefined)?
Pf Dd2 growth: 3.5µM*

What do the screens show for `O=C(Nc1ccc(F)cc1)C1CN(c2cccc(Cl)c2)C(=O)N1` (centres undefined)?
Pf Dd2 growth: inactive

What do the screens show for `CC(C)NC[C@H]1O[C@@H](CO)[C@@H](O)[C@H]1N1CCN(c2ccccn2)CC1`?
Pf Dd2 growth: -8%

What do the screens show for `O=C(NCc1ccccc1)c1ccc2oc(=O)n(Cc3ccccc3)c2c1`?
Pf Dd2 growth: 0%

Results for O=C1NCCN1C1CCN(Cc2ccc(C(F)(F)F)cc2)CC1 ?
Pf Dd2 growth: 0%

Results for CN(Cc1cc(C[C@@H]2C[C@H](NCc3ccccn3)C2(C)C)no1)c1ccccc1 ?
Pf Dd2 growth: -23%[44.1 µM]

What do the screens show for `Cc1ccccc1Nc1c(-c2cccc(Cl)c2)nc2ncccn12`?
Pf Dd2 growth: -3%

How did CCN1c2cc(C(=O)Nc3ccc(Br)c(C)c3)ccc2C(=O)N2CCCCC21 (centres undefined) do in these assays?
Pf Dd2 growth: 5.6µM*

Results for CCn1ncc(CN2C[C@@H](CO)[C@H](NC(C)=O)C2)c1C ?
Pf Dd2 growth: 47%

How did Cc1cn2nnc(C(=O)NC3CCN(Cc4ccccc4)CC3)c2c(=O)[nH]1 do in these assays?
Pf Dd2 growth: 26%

Results for CCN1c2cc(C(=O)Nc3ccc(C)c(Cl)c3)ccc2C(=O)N2CCCC21 (centres undefined) ?
Pf Dd2 growth: -22%

What do the screens show for `COc1ccc(-n2cccn2)c(CN2CC[C@H](CO)[C@H](O)C2)c1`?
Pf Dd2 growth: inactive

What do the screens show for `COC(=O)[C@@H]1Cc2ncn(C)c2CN1S(=O)(=O)c1cccs1`?
Pf Dd2 growth: inactive

What do the screens show for `CC(C)NC(=O)c1cc(-c2cccc(C(F)(F)F)c2)c2nncn2n1`?
Pf Dd2 growth: 4%

What do the screens show for `CCc1nc2c(c(-c3ccc(Cl)cc3)n1)CCN(CCC(C)C)CC2`?
Pf Dd2 growth: -19%

Results for Cc1ccc(CN2CCC(CNC(=O)Nc3ccc(C)c(C)c3)C2)cc1 (centres undefined) ?
Pf Dd2 growth: -5%

Results for O=C([C@@H]1C[C@H](F)CN1S(=O)(=O)Cc1ccc(Cl)cc1)N1CCCCC1 ?
Pf Dd2 growth: 32%

How did Cc1ccc2c(c1)-c1c(c(C(=O)N3CCN(c4cc(C)ccc4C)CC3)nn1C)CS2 do in these assays?
Pf Dd2 growth: 13µM*

Results for O=C(c1cccs1)N1CCCC(n2cc(-c3nc(-c4ccccc4)no3)nn2)C1 (centres undefined) ?
Pf Dd2 growth: -3%

How did Cn1ncc2c(NCCc3cn4ccccc4n3)nc(C3CCCC3)nc21 do in these assays?
Pf Dd2 growth: inactive

Results for CCOC(=O)c1[nH]c(C)c(CCC(=O)NCc2ccccc2)c1C ?
Pf Dd2 growth: 1%

What do the screens show for `COc1ccc(S(=O)(=O)N2CC[C@H]3NC(=O)N(c4ccc(C(C)C)cc4)C(=O)[C@H]32)cc1`?
Pf Dd2 growth: -27%[44.1 µM]

How did Cc1cc(C)n(-c2nnc(Nc3cc(Cl)ccc3C)c3ccccc23)n1 do in these assays?
Pf Dd2 growth: 61%

Results for COc1cccc(NC(=O)c2sc3nc(C)c(C(=O)Nc4ccc(C)cc4C)c(-c4cccs4)c3c2N)c1 ?
Pf Dd2 growth: 1.3µM*

Results for O=C(Cn1ccn2nc(-c3ccc(F)cc3)c(CO)c2c1=O)Nc1cccc(F)c1 ?
Pf Dd2 growth: -22%

What do the screens show for `Cc1ccc(OCC(O)Cn2c(=N)n(CCN3CCCCC3)c3ccccc32)cc1` (centres undefined)?
Pf Dd2 growth: 2.8µM*

Results for COCC(=O)N[C@H]1C[C@@H](Cc2cc(CO)on2)C1(C)C ?
Pf Dd2 growth: -6%[44.1 µM]

How did COCC(=O)N1CCC2(CC1)OC(=O)N(Cc1cccnc1)C2(C)c1ccccc1 (centres undefined) do in these assays?
Pf Dd2 growth: -2%[44.1 µM]

What do the screens show for `O=C1CN(C(=O)CCC(=O)N2CCC3(CCCCO3)CC2)c2ccccc2N1`?
Pf Dd2 growth: -9%

How did CCN(C)C(=O)Cn1c(Cc2ccccc2)nn(-c2ccccc2OC)c1=O do in these assays?
Pf Dd2 growth: -13%

How did COc1cncc(CN2C[C@H]3[C@H](C2)[S+](=O)([O-])C(C)(C)C(=O)N3CC2CCOCC2)c1 do in these assays?
Pf Dd2 growth: 10%

What do the screens show for `Cc1nnsc1C(=O)N[C@H]1CCN(C(=O)c2cccn2C)[C@H](C(=O)N[C@H](Cc2ccccc2)C(N)=O)C1`?
Pf Dd2 growth: -1%
